VP16 counter = VP16 counterscreen qHTS for inhibitors of ROR gamma transcriptional activity. Drosophila S2 Gal4-VP16 UAS-luciferase, luminescence, 20 h. Potency, µM (highest dose often 53.6 µM), without a hit: at the highest dose activity, negative = inhibition, hits mostly inhibitors. actives 3.5% (n = 310,000). AID 2546, 2010;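 also: Gal4-VP16 expression switched on by copper sulfate through the metallothionein promoter; % is scaled to controls: 0 for no effect and ±100 for the full control effect; nearly all actives have a fitted effect of over 50% in size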
ATXN2 expr inh = Primary qHTS for Inhibitors of ATXN expression | AID 1745845, 2022 | actives 0.72% (n = 360,000) | HEK-293 ATXN2-luciferase reporter, luminescence, 24 h | Potency, µM (doses to about 57 µM), without a hit: top-dose activity change, negative = inhibition, actives largely listed as inhibitors; also: % is scaled to controls: 0 for no effect and ±100 for the full control effect; nearly all actives have a fitted effect of over 55% in size
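qHTS (up to 57 uM final) was run with 24 h compound exposure of reporter cells at 37 °C. Each well was multiplexed: SteadyGlo luminescence measured ATXN2-luciferase expression after a fluorogenic Gly-Phe-AFC viability readout (25 uM final).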
S2 tox = Viability Counterscreen for Primary qHTS for Inhibitors of ATXN expression; S2 cells (HEK-293 line with an ATXN2-luciferase reporter) viability, CellTiter-Fluor protease fluorescence, 24 h; Potency, µM (highest dose often 56.7 µM), usual class: cytotoxic; AID 651635, 2014; actives 0.49% (n = 400,000); also: nearly all actives have a fitted effect of over 40% in size
RORg inh = qHTS for inhibitors of ROR gamma transcriptional activity. Nuclear receptor ROR-gamma (Mus musculus), P51450. Drosophila S2 Gal4-RORgamma UAS-luciferase reporter, 20 h. Potency, µM (series often up to 53.6 µM), for inactives: top-dose activity change, negative = inhibition, actives largely listed as inhibitors. actives 5.4% (n = 310,000). AID 2551, 2010; also: % is scaled to controls: 0 for no effect and ±100 for the full control effect; nearly all actives have a fitted effect of over 60% in size
Target sequence (P51450 whole entry, looked up, the tested form may be a part): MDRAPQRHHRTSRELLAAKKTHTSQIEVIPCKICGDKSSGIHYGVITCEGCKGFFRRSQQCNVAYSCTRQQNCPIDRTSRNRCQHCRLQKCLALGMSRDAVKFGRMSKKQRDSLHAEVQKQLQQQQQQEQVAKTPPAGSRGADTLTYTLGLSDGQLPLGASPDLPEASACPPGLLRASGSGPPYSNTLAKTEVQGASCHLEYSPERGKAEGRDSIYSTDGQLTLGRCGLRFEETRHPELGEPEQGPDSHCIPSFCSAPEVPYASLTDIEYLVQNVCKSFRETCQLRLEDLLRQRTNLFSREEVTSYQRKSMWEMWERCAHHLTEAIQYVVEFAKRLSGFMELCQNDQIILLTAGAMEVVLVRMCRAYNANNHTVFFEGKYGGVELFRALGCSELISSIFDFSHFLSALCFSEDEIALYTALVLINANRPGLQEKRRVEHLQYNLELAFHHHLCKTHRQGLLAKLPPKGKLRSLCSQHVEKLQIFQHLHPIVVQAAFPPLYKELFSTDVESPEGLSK
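ROR gamma transcriptional activity was tracked as Gal4-UAS luciferase output in stably transfected Drosophila Schneider cells, with compound added 1 hr before 700 uM copper sulfate induction and a 20 hr ambient-temperature incubation.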
TGFb inhibitor = qHTS for Inhibitors of TGF-b; Potency, µM (titrated, usually from 46.1 µM), inactives show at the highest dose activity, negative = inhibition, usual class: inhibitors; HepG2 CAGA-GFP TGF-b/SMAD3 reporter, GFP fluorescence, 18 h; TGF-beta stimulated, 500 pg/mL final; actives 1.2% (n = 410,000); AID 588855, 2011; also: % is scaled to controls: 0 for no effect and ±100 for the full control effect; nearly all actives have a fitted effect of over 65% in size
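HEPG2 CAGA-GFP, 1000 cells/well; 2 h settle, 37 C; cpd via pin tool; TGF-b 500 pg/mL final; 18 h, 37 C; GFP imaging ex488/em500-530; %Activity normalised to -TGF-b and +DMSO controls; CRC fit, curve class.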
HepG2 tox = qHTS for Inhibitors of TGF-b: Cytotox Counterscreen; HepG2 CAGA-GFP viability, ATP luminescence, 18 h; Potency, µM (highest dose often 46.1 µM), for inactives: top-dose activity change, negative = cytotoxicity, most hits filed as cytotoxic; actives 0.76% (n = 410,000)
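HepG2 CAGA-GFP cells (1000/well, DMEM with 1% FBS) received compound, then TGF-beta at 500 pg/mL final, and were incubated 18 hours at 37 degrees C. Viability was read by CellTiter-Glo luminescence. Media-only wells were set as complete cell-killing and DMSO as no toxicity.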
Active calls of the source: *; i = inactive; ? = inconclusive; nt = no result given; [ ] = another dose, or the depositor's remark. Sampled rows, rich in hits. Any-hit rate of the full collection: about 6.1%. Calls follow the shape of the dose curve; as a rule, active = well fitted curve in the direction sought with a large enough effect; inconclusive = small, poorly fitted or top-dose-only effect, or another doubt; inactive = no such curve, though single readings can be large; an effect the other way counts as inactive or inconclusive. Potency is read from the fitted curve at half-maximal effect.

SMILES | VP16 counter | ATXN2 expr inh | S2 tox | RORg inh | TGFb inhibitor | HepG2 tox
CN1CCN(C(=S)NC(=O)c2ccccc2Cl)CC1 | 18µM* | 0% | i | 14µM* | -11% | -6%
O=C(Cn1nnc(-c2ccccc2)n1)N/N=C/c1cccc([N+](=O)[O-])c1 | 7% | 0% | i | ? | 0% | -31%
COc1ccc2c(c1)CCc1cnc(-n3ncc(C(=O)NCCCN4CCOCC4)c3C)nc1-2 | nt | nt | i | nt | nt | nt
Cc1nc2sccn2c(=O)c1S(=O)(=O)Nc1cc(C(F)(F)F)ccc1Cl | nt | nt | nt | nt | 29% | -11%
COc1ccc(C(C(=O)NCc2ccccc2)N(C(=O)Cn2nnc3ccccc32)c2cccc(OC)c2)cc1 (centres undefined) | nt | nt | nt | nt | -9% | 0%
CCOc1ccc(-c2nnc(-c3ccncc3)o2)cc1 | ? | 0% | i | 13µM* | -2% | -24%
COc1ccccc1CNC(=O)c1cc2c(=O)n(Cc3cccs3)ccc2nc1C | nt | nt | nt | nt | ? | -19%
Cc1cccc(/C=N/NC(=O)CC(=O)NCCc2ccccc2)c1 | nt | 6% | i | nt | 10% | 10%
CN(C)/C=C/C(=O)c1ccc(Cl)cc1Cl | 1% | -17% | ? | 26% | -27% | 11%
O=C1c2[nH]nc(-c3ccccc3O)c2C(c2cccc(Br)c2)N1Cc1ccncc1 (centres undefined) | nt | ? | 11µM* | nt | ? | -38%
O=C(Cn1cc([N+](=O)[O-])nc1[N+](=O)[O-])N1CCN(c2ccccc2)CC1 | ? | -6% | i | 5.6µM* | ? | -108%
Cc1ccc(C(=O)NC(=S)N(C)C2CCCCC2)cc1 | 3.2µM* | 40% | i | 2.2µM* | -3% | -5%
CCOc1ccc(N(C(=O)c2ccccc2Cl)C2=NC(C)(C)CS2)cc1 | -16% | -3% | i | 3.2µM* | -7% | -1%
CN(CC(=O)NC(=O)NCc1ccco1)Cc1nc2ccccc2c(=O)[nH]1 | 3.5µM* | 3% | i | 1µM* | ? | -1%
O=C(NC(=S)NCc1ccccc1)c1cccs1 | 7.9µM* | 13% | i | 5µM* | -14% | -7%
CC1CN(C(=O)/C=C/c2ccc([N+](=O)[O-])s2)CC(C)O1 (centres undefined) | ? | -24% | i | ? | ? | 10µM*
Cc1ncc2c(c1CNS(=O)(=O)c1cccs1)CCN(C(=O)/C=C/c1ccc(F)cc1F)C2 | nt | nt | i | nt | nt | nt
COc1ccc(C(=O)NCc2nnc(SCC(=O)Nc3ccccc3)n2-c2ccccc2)cc1 | nt | -2% | i | nt | -14% | 6%
COc1ccc(C2Nc3ccccc3NC3=C2C(=O)CC(C)(C)C3)c(OC)c1OC (centres undefined) | 19% | -23% | 0.28µM* | 5% | -4% | 4%
COc1ccc(COC(=O)C2=C(C)NC(=O)CC2c2cccc(Cl)c2Cl)cc1 (centres undefined) | nt | 6% | i | nt | ? | 5%
C/C(=N\NC(=O)c1cc(O)cc(O)c1)c1ccc(NC(=O)Cc2ccccc2)cc1 | 26% | 3% | i | ? | -2% | 0%
O=Cc1ccc(/C=C2\C=Cc3ccccc32)cc1 | nt | nt | nt | nt | 3.5µM* | -62%
CCOCCn1cnc2sc(C(=O)Nc3ccccc3C(=O)OC)c(C)c2c1=O | nt | -2% | i | nt | -5% | 19%
CN(C)c1ccc(CC2CCc3ccccc32)cc1 (centres undefined) | nt | nt | nt | nt | 15% | -17%
O=C(NNC(=O)c1cccc2ccccc12)c1ccc2c(c1)OCO2 | 11% | 48% | i | 21% | 10% | 8%
SMILES | VP16 counter | ATXN2 expr inh | S2 tox | RORg inh | TGFb inhibitor | HepG2 tox
CCOC(=O)c1c(C)[nH]c(=S)c(C#N)c1-c1ccc(OC)cc1 | ? | 0% | i | 13µM* | -6% | 2%
COc1ccccc1NC(=S)NCCc1c[nH]c2ccccc12 | ? | -1% | i | 14µM* | -18% | -12%
O=C(COc1ccccc1)NCCc1csc(-c2ccc(Cl)cc2)n1 | nt | -18% | i | nt | 11µM* | -73%
COc1ccc(CCNc2ccc(N3C(=O)CC(C)C3=O)cc2[N+](=O)[O-])cc1OC (centres undefined) | 6.3µM* | -38% | ? | -67% | -20% | -22%
O=C1NC(=O)C(=Cc2ccc3nccc(-c4ccncc4)c3c2)S1 | nt | 6.9µM* | nt | nt | nt | nt
CC/C(=N\NC(=O)c1ccc(Br)cc1)c1ccccc1 | 23% | 6% | i | ? | -11% | 0%
O=C(N/N=C/c1ccc(N2CCCCC2)o1)C(O)(c1ccccc1)c1ccccc1 | 13µM* | nt | nt | 11µM* | nt | nt
Cc1cc(NC(=O)c2ccccc2O)nc(C)n1 | -20% | -10% | i | ? | 9% | -18%
C=CCNc1nc(NCc2ccc(N(C)C)cc2)c2sc(-c3ccccc3)cc2n1 | nt | -8% | ? | nt | ? | 13µM*
Cc1cc(C(=O)Nc2cccc(C(=O)O)c2)oc1C | ? | ? | i | 6.3µM* | -2% | -12%
O=[N+]([O-])c1ccc(Nc2nc(NCCO)nc(N3CCCC3)n2)cc1 | -13% | -19% | ? | 17% | -2% | -14%
CCOc1ccc(NC(=O)CSc2cn(CC(=O)N3CCCCCC3)c3ccccc23)cc1 | nt | nt | nt | nt | ? | -6%
O=C(N/N=C(\c1ccccc1)c1ccccn1)c1ccccc1Cl | 1.1µM* | 22µM* | ? | 0.71µM* | ? | -48%
CCN(CC)CCCNC(=O)c1cc(-c2ccc(O)cc2)on1 | -1% | 0% | ? | ? | ? | -13%
Cc1cccc(-c2nc(CSCC(=O)NCCc3ccc(Cl)cc3)c(C)o2)c1 | nt | nt | nt | nt | 13µM* | -66%
COc1ccc(Cl)cc1C(=O)Nc1ccc(NC(C)=O)cc1 | 3% | -3% | i | 3% | ? | 10%
Cc1ccccc1C(=O)Nc1cccc(C(=O)OCc2cc(=O)n3nc(C4CC4)sc3n2)c1 | nt | 5% | ? | nt | -35% | -11%
Cc1ccccc1OCC(=O)Nc1ccncc1 | 11µM* | -4% | ? | ? | -24% | -2%
CNC(=O)c1cnn(-c2nc(N)c3ncn([C@@H]4O[C@H](CO)[C@@H](O)[C@H]4O)c3n2)c1 | nt | -10% | i | nt | nt | nt
CC(Oc1ccccc1)C(=O)N1CCN(Cc2cc(=O)n3nc(-c4ccccc4Cl)sc3n2)CC1 (centres undefined) | nt | 3% | i | nt | -4% | 2%
CCc1ccc(O)c(N=Cc2ccccc2O)c1 | -28% | 23% | i | 13µM* | -23% | -43%
